From PubChem BioAssay AID588391 (Broad Institute, 2011)
About 180 (0.051%) of roughly 350,000 compounds were called active.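 The calls were made as follows: active = mean inhibition across replicates of 30% or more, whatever share of single replicates reach that level; inconclusive = mean inhibition below 30% while every single replicate reaches 30%; inactive = the rest.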 Only a selection was taken, and actives are over-represented in it overall.

target: Protein disulfide-isomerase (Homo sapiens) (UniProt P07237); assay: inhibitors of human PDI, primary screen, biochemical, turbidity, single point, plate reader (AID 588391); conditions: PDI insulin aggregation turbidity, A650, 90 min; at 10 µM; active compounds read high;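 also: absorbance from insulin aggregation driven by PDI reduction with DTT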
Sequence (P07237 whole entry, looked up): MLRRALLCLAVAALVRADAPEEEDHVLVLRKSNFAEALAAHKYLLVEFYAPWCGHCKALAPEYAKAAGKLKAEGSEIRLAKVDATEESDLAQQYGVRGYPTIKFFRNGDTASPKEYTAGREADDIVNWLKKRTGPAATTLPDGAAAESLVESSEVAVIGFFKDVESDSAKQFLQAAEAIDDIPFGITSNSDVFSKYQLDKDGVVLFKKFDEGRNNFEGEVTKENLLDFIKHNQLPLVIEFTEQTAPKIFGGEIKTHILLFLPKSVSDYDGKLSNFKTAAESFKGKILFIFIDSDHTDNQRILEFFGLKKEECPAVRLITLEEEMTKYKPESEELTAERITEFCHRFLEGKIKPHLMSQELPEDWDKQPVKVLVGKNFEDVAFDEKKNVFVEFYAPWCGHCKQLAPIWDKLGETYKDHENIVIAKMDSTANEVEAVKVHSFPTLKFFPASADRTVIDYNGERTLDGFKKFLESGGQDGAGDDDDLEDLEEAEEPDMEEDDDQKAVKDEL

inhibition, inactive:
COc1ccccc1CNC(=O)c1cc(-c2cc(F)ccc2OC)n[nH]1 -13.3%
CC(=O)Nc1cccc(-c2cc3nc(NCc4cccnc4)n(C)c(=O)c3s2)c1 -1.23%
CC1(C(=O)NS(=O)(=O)c2cccc(OC(F)F)c2)CCN1C(=O)COc1ccc(Cl)cc1 (centres undefined) -2.12%
COc1ccc(NC(=O)C2(C)Cc3c(-c4cccc(NC(C)=O)c4)ccnc3O2)cc1 (centres undefined) -2.98%
Cc1ccc(Sc2ccc(NC(=O)c3ccc(F)cc3)cc2C#N)cc1 1.62%
Cn1c(Nc2ccc(F)cc2)nc2cc(-c3ccsc3)sc2c1=O -4.93%
COc1ccc(C(=O)N2CCCCC2c2cc(C(=O)Nc3ccccc3)no2)cc1 (centres undefined) -4.91%
CCNC(=O)C1(C)CCN(C(=O)c2ccccc2)C1 (centres undefined) -56.1%
CCc1nc2ccc(C(=O)Nc3cccc(OC)c3)cn2c1N(CCC(C)C)CCN(C)C 7.59%
CC1(C(=O)NCc2ccc(F)c(F)c2)Cc2c(-c3ccc4c(c3)OCO4)ccnc2O1 (centres undefined) 5.69%
COc1cc(NC(=O)c2cc(-c3ccc(F)cc3OC(C)C)n[nH]2)cc(OC)c1OC -4.94%
CCc1nc2c(OCc3ccc(Cl)cc3Cl)cccn2c1N(C)C(=O)C(C)C 1.84%
CCCC(=O)N1CCC1(C)C(=O)Nc1ccc(-n2cncn2)cc1 (centres undefined) 4.25%
CC1(C(=O)Nc2cccc(Oc3ccccc3)c2)CCN1Cc1ccccc1Cl (centres undefined) 8.27%
O=C(NC(c1ccc(-c2ccccc2)cc1)c1cnccn1)C1CCN(CCOc2ccc(Cl)cc2Cl)CC1 (centres undefined) 4.84%
CC1(C(=O)NCc2ccc3c(c2)OCO3)CCN1CCc1ccccc1 (centres undefined) 3.4%
CCCNC(=O)C1(C)CCN(Cc2ccc(Cl)c(Cl)c2)C1 (centres undefined) -7.24%
CCc1nc2ccc(C(=O)Nc3ccc(OC)c(OC)c3)cn2c1N(C)C(=O)c1cccc(OC)c1 10.6%
Cc1cccc(-c2cnc(C(O)c3cc(C)cc(C)c3)[nH]2)c1 (centres undefined) 8.93%
COc1ccc(-c2ccc(C(=O)NCCN3CCOCC3)c3occc23)c(C)c1 0.104%
COc1ccc(OC)c(NC(=O)C2(C)CCN2C(=O)Cc2ccccc2)c1 (centres undefined) 0.456%
CNc1cncc(-c2ccc(NS(C)(=O)=O)cc2)n1 -0.527%

inhibition, active:
CCOC(=O)c1c(-c2ccccc2)oc2cc(Br)c(O)cc12 36.3%
Cc1cccn2c(CN(C)C3CCCc4ccccc43)c(C(=O)N3CCOCC3)nc12 (centres undefined) 36.6%
